Compound activity (PubChem BioAssay)
Sampled rows, rich in hits. Any-hit rate of the full collection: about 9.8%.
HttQ103 aggreg – reduces HttQ103-GFP aggregates in PC12 cells; Potency, µM (top dose mostly 46.1 µM), without a hit: at the top dose activity change, negative = inhibition, hits mostly inhibitors; actives 1.1% (n = 220,000); AID 1688; PC12 HttQ103-GFP aggregates, Acumen cytometry, 40 h; note: potency is the fitted concentration of half-maximal effect; % is set by controls: 0 for no effect and ±100 for the full control effect; nearly all actives have a fitted effect of over 60% in size
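Using laser scanning cytometry, GFP-positive aggregates were counted after lysis of PC12 cells induced with 100 nM tebufenozide to express HTT exon 1 Q103–GFP. Compounds were tested in titration.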
KDM4E inh – inhibitors of human JMJD2E histone demethylase | JMJD2E catalytic domain, FDH-coupled NADH fluorescence (FDH is formaldehyde dehydrogenase) | Potency, µM (series often up to 57.1 µM), for the others: at the top dose activity change, negative = inhibition, actives largely listed as inhibitors | actives 1.6% (n = 230,000); active = well fitted inhibition curve with a large enough effect, not every such curve was filed as active; inconclusive = small, poorly fitted or top-dose-only effect, or another doubt; inactive = no such curve, though single readings can be large or run the other way;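 note: potency is the fitted concentration of half-maximal effect; 0% = wells with enzyme and -100% = buffer wells without enzyme; nearly all actives have a fitted effect of over 50% in size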
Target sequence (B2RXH2 1-337 limits assumed): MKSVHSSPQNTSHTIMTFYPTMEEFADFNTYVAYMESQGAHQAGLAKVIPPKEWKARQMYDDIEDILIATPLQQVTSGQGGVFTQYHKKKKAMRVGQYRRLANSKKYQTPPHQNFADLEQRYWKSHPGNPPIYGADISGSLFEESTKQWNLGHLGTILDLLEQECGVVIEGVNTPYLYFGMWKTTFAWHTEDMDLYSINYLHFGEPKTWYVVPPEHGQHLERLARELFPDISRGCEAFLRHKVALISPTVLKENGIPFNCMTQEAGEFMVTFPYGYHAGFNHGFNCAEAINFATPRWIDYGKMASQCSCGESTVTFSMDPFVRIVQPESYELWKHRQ
CBFb-RUNX1 inh – blocks binding between human CBF-beta and RUNX1; Q01196+Q13951; AlphaScreen CBFb-His/RUNX1-biotin binding, biochemical; Potency, µM (series often up to 59.8 µM), inactives show top-dose activity, negative = inhibition, hits mostly inhibitors; 230,000 tested, under 10 active; AID 1477; note: % of control where 0% means no effect
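Interaction loss through any mechanism counts as activity. Pre-formed complex of His-CBF-beta and biotin-RUNX1 (30 nM apiece) is incubated with compound 15 min, then with 50 ng nickel and 50 ng streptavidin beads for 90 min before AlphaScreen detection.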
HPGD block – inhibitors of human 15-hydroxyprostaglandin dehydrogenase (HPGD) | P15428 | purified HPGD, NADH fluorescence kinetic, PGE2 substrate | Potency, µM, without a hit: top-dose activity change, negative = inhibition, actives largely listed as inhibitors | actives 4.3% (n = 150,000); active = well fitted inhibition curve with a large enough effect, not every such curve was filed as active; inconclusive = small, poorly fitted or top-dose-only effect, or another doubt; inactive = no such curve, though single readings can be large or run the other way; note: potency is the fitted concentration of half-maximal effect; % is set by controls: 0 for no effect and ±100 for the full control effect
Target sequence (P15428 whole entry, looked up): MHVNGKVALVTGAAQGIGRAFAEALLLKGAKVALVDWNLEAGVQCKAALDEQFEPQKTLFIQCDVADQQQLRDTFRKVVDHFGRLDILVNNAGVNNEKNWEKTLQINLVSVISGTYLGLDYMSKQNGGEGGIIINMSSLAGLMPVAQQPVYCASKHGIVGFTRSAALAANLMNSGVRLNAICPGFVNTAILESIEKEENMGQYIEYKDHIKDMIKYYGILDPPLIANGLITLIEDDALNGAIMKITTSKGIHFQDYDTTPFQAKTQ
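NADH formation kinetics: reaction with 30 uM PGE2 and 1 mM NAD+ (final), 20 nM enzyme, Tris-HCl pH 8 with Tween 20, after 15 min compound preincubation at room temperature. Fluorescence change, last versus first of five reads.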
HTT cytoprotect – Huntington cell model cytoprotection by ATP luminescence. PC12 HTT-Q103 induced, cytoprotection, ATP luminescence, 40 h. Potency, µM (series often up to 56.4 µM), without a hit: cytoprotection (ATP increase), hits mostly activators. actives 0.14% (n = 230,000); note: potency is the fitted concentration of half-maximal effect; % of control where 0% means no effect; nearly all actives have a fitted effect of over 45% in size
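ATP quantification (ATPlite) reports survival of PC12 cells in which tebufenozide, 100 nM final, switches on Htt exon 1 with 103 glutamines linked to GFP; compounds are titrated.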
ALDH1A1 block – ALDH1A1 (human) enzyme inhibition. P00352. Purified ALDH1A1, NADH fluorescence, propionaldehyde substrate. Potency, µM (doses to about 75.3 µM), for inactives: top-dose activity, negative = inhibition, actives largely listed as inhibitors. actives 7.3% (n = 220,000). AID 1030; active = well fitted inhibition curve with a large enough effect, not every such curve was filed as active; inconclusive = small, poorly fitted or top-dose-only effect, or another doubt; inactive = no such curve, though single readings can be large or run the other way;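 note: potency is the fitted concentration of half-maximal effect; plate controls were no enzyme wells and a reference inhibitor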
* = called active by the depositor; [ ] = another dose, or the depositor's remark. Unless noted, calls come from the whole dose curve; as a rule, active = well fitted curve in the direction sought with a large enough effect; inconclusive = small, poorly fitted or top-dose-only effect, or another doubt; inactive = no such curve, though single readings can be large; an effect the other way counts as inactive or inconclusive.

How did CCCN1CCC(=O)N([C@H](CSc2ccc(OC)cc2)c2ccccc2)CC1 do in these assays?
HttQ103 aggreg: 32.3%[9.22 µM]; KDM4E inh: -15.4%; CBFb-RUNX1 inh: 7.9%; HTT cytoprotect: -4.8%[10 µM]

How did O=C1C2C3C=CC(C4CC34)C2C(=O)N1/N=C/c1ccc(-c2cccc([N+](=O)[O-])c2)o1 (stereo not given) do in these assays?
HttQ103 aggreg: inconclusive; KDM4E inh: 15.1%; CBFb-RUNX1 inh: -1.3%; HPGD block: 12.6µM*; HTT cytoprotect: 2.8%[0.074 µM]; ALDH1A1 block: 14.1µM*

What do the screens show for `O=C(O)c1ccc(N2CCCCC2)cc1`?
HttQ103 aggreg: -0.2%; KDM4E inh: -1.7%; CBFb-RUNX1 inh: 6.3%; HPGD block: -14.3%; HTT cytoprotect: 13.0%; ALDH1A1 block: 1.8%

How did COc1ccc(Br)c(C(=O)Nc2ccc(F)cc2)c1 do in these assays?
HttQ103 aggreg: -5.7%[9.22 µM]; KDM4E inh: 0.8%; CBFb-RUNX1 inh: 7.5%; HTT cytoprotect: 3.3%[10 µM]; ALDH1A1 block: 3.1%

What do the screens show for `O=C1CSC(=S)N1/N=C/c1ccc(Cl)c([N+](=O)[O-])c1`?
HttQ103 aggreg: -0.3%[9.22 µM]; KDM4E inh: -10.9%; CBFb-RUNX1 inh: inconclusive; HTT cytoprotect: 16.8%[10 µM]; ALDH1A1 block: 31.6µM*

Results for O=C(/C=N/O)NCc1cccnc1 ?
HttQ103 aggreg: 9.3%; KDM4E inh: -3.0%; CBFb-RUNX1 inh: 5.5%; HTT cytoprotect: -14.7%[10 µM]; ALDH1A1 block: 2.6%

How did Cc1nonc1C1CCCN1Cc1cn[nH]c1-c1ccc(-c2ccccc2)cc1 (stereo not given) do in these assays?
HttQ103 aggreg: 8.6%[9.22 µM]; KDM4E inh: -15.2%; CBFb-RUNX1 inh: 14.6%; HTT cytoprotect: 11.7%[10 µM]; ALDH1A1 block: 7.08µM*

Results for COC(=O)c1ccc(N=NN2CCCCC2)cc1 ?
HttQ103 aggreg: -2.8%[9.22 µM]; KDM4E inh: -0.6%; CBFb-RUNX1 inh: 2.6%; HTT cytoprotect: 6.2%[10 µM]; ALDH1A1 block: 4.7%

What do the screens show for `COc1cc(/C=N/NC(=O)COc2cccc(F)c2)ccc1OS(=O)(=O)c1ccc(C)cc1`?
HttQ103 aggreg: 1.9%; KDM4E inh: -1.5%; CBFb-RUNX1 inh: -3.9%; HPGD block: -22.4%; ALDH1A1 block: 8.91µM*

What do the screens show for `CCn1c(C)nc2cc(C(=O)NNC(=S)NC(=O)c3ccccc3)ccc21`?
HttQ103 aggreg: -23.3%; KDM4E inh: inconclusive; CBFb-RUNX1 inh: -16.0%; HTT cytoprotect: -1.2%; ALDH1A1 block: 25.1µM*

What do the screens show for `Cc1ccc(S(=O)(=O)c2nc(C(C)(C)C)oc2N2CCOCC2)cc1`?
HttQ103 aggreg: 2.2%; KDM4E inh: inconclusive; CBFb-RUNX1 inh: 19.2%; HPGD block: -9.7%; HTT cytoprotect: 2.6%[10 µM]; ALDH1A1 block: 10µM*

What do the screens show for `Fc1ccc(/C=N/N2CCOCC2)c(F)c1`?
HttQ103 aggreg: -6.3%; KDM4E inh: -2.1%; CBFb-RUNX1 inh: inconclusive; HTT cytoprotect: 0.708µM*; ALDH1A1 block: 1.7%

What do the screens show for `CCOc1ccc(C(=O)N2CCN(Cc3ccccc3)CC2)cc1`?
HttQ103 aggreg: -16.0%; KDM4E inh: 4.3%; CBFb-RUNX1 inh: 3.7%; HPGD block: -18.3%; HTT cytoprotect: -7.7%; ALDH1A1 block: -10.8%

Results for CCc1ccc(CNC(=O)c2cc3c(C)nc4ccccc4c3o2)cc1 ?
HttQ103 aggreg: 10µM*; KDM4E inh: -11.8%; CBFb-RUNX1 inh: 4.2%; HPGD block: inconclusive; HTT cytoprotect: 25.6%[10 µM]; ALDH1A1 block: -10.5%

What do the screens show for `O=C(O)c1cccc(N2C(=O)/C(=C/c3ccc([N+](=O)[O-])cc3)C=C2c2ccccc2)c1`?
HttQ103 aggreg: -13.7%; KDM4E inh: -23.4%; CBFb-RUNX1 inh: -2.0%; HTT cytoprotect: inconclusive; ALDH1A1 block: 25.1µM*

What do the screens show for `COc1ccccc1C(=O)NCC(=O)N/N=C/c1cccc(Cl)c1`?
HttQ103 aggreg: -7.9%; KDM4E inh: -4.1%; CBFb-RUNX1 inh: -3.9%; HTT cytoprotect: -2.9%; ALDH1A1 block: 24.7%
